# Screening data from PubChem BioAssay.
# TCR activator: Activators of T cell receptors: qHTS campaign. AID 504894, 2011. 330,000 tested, under 10 active. Potency, µM (titrated, usually from 9.22 µM), inactives show at the top dose activation of IL-2 secretion, most hits filed as activators. primary human leukocytes, anti-CD3, IL-2 HTRF, 48 h; also: % of control where 0% means no effect
#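 Primary human leukocytes incubated 48 hr with anti-CD3 beads plus compound, without co-stimulation. Secreted IL-2 measured by HTRF (europium cryptate/d2 anti-IL-2 pair, 320 nm excitation, 665 nm emission).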
# ClpP mod: qHTS Assay for Activators of ClpP | ATP-dependent Clp protease proteolytic subunit (Bacillus subtilis (strain 168)), P80244 | purified B. subtilis ClpP, FRET peptide cleavage, 20 min | Potency, µM (doses to about 57.5 µM), for inactives: at the highest dose activity change, negative = active | 1.9% of 340,000 active | AID 651965, 2013; active = well fitted falling curve with a large enough effect; inconclusive = small, poorly fitted or top-dose-only effect; inactive = no such curve, though single readings can be large or run the other way; also: potency is read from the fitted curve at half-maximal effect; the source files actives as falling curves though it sought activators and does not explain the sign; nearly all actives have a fitted effect of over 65% in size
# Target sequence (P80244 whole entry, looked up): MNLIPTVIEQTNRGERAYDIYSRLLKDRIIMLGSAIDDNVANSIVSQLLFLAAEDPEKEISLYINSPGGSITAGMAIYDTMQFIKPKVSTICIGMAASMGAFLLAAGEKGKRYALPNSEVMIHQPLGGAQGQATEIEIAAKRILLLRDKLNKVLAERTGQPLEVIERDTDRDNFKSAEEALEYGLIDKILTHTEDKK
#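 Purified B. subtilis ClpP, 10 microg/mL final in Tris/HCl pH8 with KCl, BSA, glycerol and Tween-20, cleaved an Abz/nitrotyrosine-quenched decapeptide. Fluorescence (ex 320, em 430) was read at 0 and 20 min at room temperature. Delta was normalized to 5.8 microM ADEP and DMSO/no-enzyme controls.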
# uPA surface inh: qHTS for Inhibitors of Cell Surface uPA Generation. AID 540303, 2011. Potency, µM (top dose mostly 38.3 µM), for inactives: at the top dose activity change, negative = inhibition, actives largely listed as inhibitors. cell surface uPA generation assay, qHTS. 0.31% of 330,000 active; active = well fitted inhibition curve with a large enough effect; inconclusive = small, poorly fitted or top-dose-only effect; inactive = no such curve, though single readings can be large or run the other way; tested in mouse RAW 264.7 cells; also: potency is read from the fitted curve at half-maximal effect; % is scaled to controls: 0 for no effect and ±100 for the full control effect; nearly all actives have a fitted effect of over 55% in size
# Sfp PPTase inh: qHTS Assay for Inhibitors of Bacillus subtilis Sfp phosphopantetheinyl transferase (PPTase); 4'-phosphopantetheinyl transferase ffp (Bacillus subtilis), Q9F4F7; Biochemical Sfp PPTase activity, qHTS; Potency, µM, for inactives: largest response in the series, negative = inhibition, actives largely listed as inhibitors; 3.5% of 310,000 active; AID 1490, 2009;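 also: the enzyme is Sfp with the accession as filed and its product quenches rhodamine fluorescence; potency is read from the fitted curve at half-maximal effect; 0% = enzyme reaction without inhibitor and -100% = no enzyme wells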
#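 Sfp 15 nM + cpd, 15 min RT; start w/ rhodamine-CoA 5 uM, BHQ-2-YbbR 12.5 uM (final); 50 mM Hepes pH 7.6, 10 mM MgCl2, 0.01% NP-40, 0.01% BSA; read 525/598 nm at 0 and 30 min.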
# Sfp inh conf: Confirmation qHTS Assay for Inhibitors of Bacillus subtilis Sfp phosphopantetheinyl transferase (PPTase); shares compounds with Sfp PPTase inh; Sfp PPTase enzymatic assay, qHTS titration; Potency, µM (doses to about 114 µM), without a hit: at the highest dose activity change, negative = inhibition, hits mostly inhibitors; 79% of 380 active;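 also: potency is read from the fitted curve at half-maximal effect; plate controls were uninhibited Sfp reaction for no effect and no enzyme control for full effect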
# Target sequence (Q9F4F7 whole entry, looked up): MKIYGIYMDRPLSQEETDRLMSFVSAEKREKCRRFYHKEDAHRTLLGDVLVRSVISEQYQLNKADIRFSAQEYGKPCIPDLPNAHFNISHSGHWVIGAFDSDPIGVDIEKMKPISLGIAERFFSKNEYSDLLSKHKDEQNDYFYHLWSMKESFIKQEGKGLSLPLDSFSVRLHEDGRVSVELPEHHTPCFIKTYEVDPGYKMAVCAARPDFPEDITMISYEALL
# Sfp gel assay: Gel-Based Assay for Inhibitors of Bacillus subtilis Sfp phosphopantetheinyl transferase (PPTase) | shares compounds with Sfp PPTase inh | purified Sfp, gel-based phosphopantetheinylation read-out | Potency, µM, most hits filed as inhibitors | 20% of 210 active | AID 2707, 2010;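 active = potency below 100 µM; inconclusive = dose-dependent response but potency above 100 µM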;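 also: band intensities scaled against SCH202676 control wells before curve fitting; potency is an IC50 for inhibitors of Sfp transfer activity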
# Active calls of the source: *; i = inactive; u = inconclusive; x = no result shown; [ ] = another dose, or the depositor's remark. This is a sample that favours compounds with a hit; in the whole collection about 4.2% have one here. Unless noted, calls follow the shape of the dose curve; as a rule, active = well fitted curve in the direction sought with a large enough effect; inconclusive = small, poorly fitted or top-dose-only effect, or another doubt; inactive = no such curve, though single readings can be large; an effect the other way counts as inactive or inconclusive.
SMILES,TCR activator,ClpP mod,uPA surface inh,Sfp PPTase inh,Sfp inh conf,others
CCc1ccc(OCc2ccccc2C(=O)Nc2ccc3nc(C)cc(N)c3c2)cc1,x,-2.5%,x,12.6µM*,46.9µM*,
CCN(CC)c1ccc(NC(=O)c2ccccc2)cc1S(=O)(=O)Nc1ccccc1OC,7.3%[46.1 µM],-2.8%,5.3%,3.16µM*,6.63µM*,
CCOc1cccc(/C=C(/C#N)c2nc3ccccc3[nH]2)c1OCC(=O)O,-5.3%,-1.4%,-18.0%,18.2%,x,
Cc1ccc(NC(=O)c2sc3ncn(Cc4cccc(F)c4)c(=O)c3c2C)c(Br)c1,x,-10.1%,x,x,x,
CSCCC(NC(=O)c1ccc([N+](=O)[O-])cc1Cl)C(=O)OC(C)C(=O)NCc1ccco1 (stereo not drawn),-3.0%,-2.6%,-19.9%,x,x,
Oc1ccccc1CNc1cccc2cccnc12,-3.6%,-1.5%,-2.7%,7.94µM*,41.8µM*,
Cc1cc(=O)oc2cc(OCC(=O)Nc3cccc(S(=O)(=O)N(C)C)c3)ccc12,2.3%[46.1 µM],-13.3%,-1.5%,29.2%,x,
CCCOc1ccc(-c2cccc(NS(=O)(=O)c3cccs3)c2)nn1,x,-1.7%,x,x,x,
COc1ccccc1NC(=O)CSc1nnc(-c2ccccn2)n1Cc1ccco1,-1.5%,0.1%,-0.3%,4.47µM*,59.1µM*,Sfp gel assay=i
O=C(CSc1nc2ccc(S(=O)(=O)N3CCOCC3)cc2[nH]1)N1CCOCC1,0.7%,-0.9%,3.5%,6.31µM*,3.73µM*,
Cc1ccc(CSc2nnc(-c3ccc4c(c3)OCO4)o2)cc1,12.6%,34.8%,5.0%,-12.0%,x,
CCn1c(=S)sc2c(=O)n(-c3ccccc3)c(=S)[nH]c21,10.3%,x,-5.6%,-26.4%,x,
Cn1c(SCC(=O)c2cc3ccccc3o2)nnc1-c1ccccc1,-5.0%,-6.7%,u,12.6µM*,52.7µM*,
CC1C(=O)N2CCCc3cc(S(=O)(=O)Nc4ccccc4F)cc1c32 (stereo not drawn),1.3%,-1.0%,3.5%,x,x,
O=C(CCl)N=c1sccn1Cc1ccccc1Cl,0.7%,x,-4.5%,-10.2%,x,
ONc1cccnc1-n1nc(C(F)(F)F)cc1C(F)(F)F,x,x,x,8.91µM*,14.8µM*,
Clc1ccccc1CSc1nc2ccncc2[nH]1,-5.5%,-2.3%,3.98µM*,56.2µM*,u,Sfp gel assay=u
Cc1cc2nc3ccc(=[N+](C)C)cc-3sc2cc1N,24.9%,0.8%,u,25.1µM*,37.3µM*,
Cc1ccc(C(=O)COC(=O)CCC(=O)Nc2ccc(Oc3ccccc3)cc2)cc1,x,0.7%,x,x,x,
COc1ccc(S(=O)(=O)NCCc2csc3nc(-c4cccc(C)c4)nn23)cc1F,x,-1.5%,x,x,x,
CN1CCN(C(c2cccnc2)c2ccc3cccnc3c2O)CC1 (stereo not drawn),1.9%,-1.0%,5.0%,2.82µM*,41.8µM*,
COc1ccc(N2CCN(C(CNC(=O)C(=O)NCc3ccc(F)cc3)c3cccnc3)CC2)cc1 (stereo not drawn),x,1.1%,x,x,x,
Cc1cccnc1NC(=O)CNC(=O)c1cccs1,1.0%,-1.4%,13.8%,x,x,
Cc1ccc(N2CCn3c2nc2c3c(=O)n(CCCc3ccccc3)c(=O)n2C)cc1C,x,-23.1%,x,x,x,
COc1ccc(C(=O)/C=C/C(=O)N(CC(=O)NC2CCCCC2)Cc2cccs2)c(O)c1,-5.5%,5.2%,u,3.16µM*,3.32µM*,Sfp gel assay=2.06µM*
Cc1ccc(C)c2[nH]c(=O)c(CN(CC3CCCO3)C(=S)NCc3ccco3)cc12 (stereo not drawn),2.8%,x,-7.7%,-23.8%,x,
N[C@@H](Cc1ccc(O)c(O)c1)C(=O)O,-3.1%,-1.9%,4.9%,39.8µM*,-6.4%[53.7 µM],Sfp gel assay=u
COc1cc2nc(N3CCCCC3)nc(NC3CC3)c2cc1OC,x,4.0%,x,x,x,
COC(=O)Cn1c(-c2ccc(OC)cc2)c(-c2ccc(OC)cc2)nnc1=O,x,0.4%,14.8%,50.1µM*,8.5%,
COCCOC(=O)C1=C(C)NC(C)=C(C(=O)OC/C=C/c2ccccc2)C1c1cccc([N+](=O)[O-])c1 (stereo not drawn),x,x,x,10.6%,x,
